SMILES strings stand for the structures. Several values for one entry are separate records, joined by “and”; a condition that tells them apart may be missing. Equal entries are not always repeated. Results filed as inconclusive are left out. Unmarked numbers belong to inactive results. Activity calls are given as the source filed them. The call rests on the fitted dose curve; in most records, active means well fitted curve in the direction sought with a large enough effect; inconclusive means small, poorly fitted or top-dose-only effect, or another doubt; inactive means no such curve, though single readings can be large; an effect the other way counts as inactive or inconclusive.

One test has as its system CRL-7250. Kind of test: Cytotoxic Profiling of Annotated Libraries Using Quantitative High-Throughput Screening (AID 1296008). Further: nearly all actives have a fitted effect of over 60% in size. Further: potency means the concentration at half of the fitted maximal effect. On max response: on the % scale 0 is the no-effect control and ±100 the full control effect. The settings on record: Five cell lines viability, CellTiter-Glo ATP luminescence, 48-72 h; max response: stronger effect = lower value. In outline: (§1)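 Cytotoxicity was measured as CellTiter-Glo ATP luminescence, read after 10 min at room temperature. Compound treatment of the cells lasted 48 or 72 hr at 37 degrees Celsius in a qHTS format.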

A further test has as its system HEK293. Described as above. The settings on record: Five cell lines viability, CellTiter-Glo ATP luminescence, 48-72 h; max response: stronger effect = lower value. In outline:
as §1
A general note: Cellular ATP, detected with luciferase, serves as a proxy for viable cell number.

Test [1] relates to HaCat. The description is as above. The settings on record: Five cell lines viability, CellTiter-Glo ATP luminescence, 48-72 h; max response: stronger effect = lower value. In short, it runs like this: as §1
Another test has as its system NIH3T3. The test is described as above. The conditions noted are these: Five cell lines viability, CellTiter-Glo ATP luminescence, 48-72 h; max response: stronger effect = lower value. In short, it runs like this: as §1
For the next test, the system named is MCC-13. Nature of the test: qHTS assay to identify novel small-molecules to repurpose for Merkel cell carcinoma treatment (AID 1296009). Further: nearly all actives have a fitted effect of over 60% in size. Further: potency means the concentration at half of the fitted maximal effect. The conditions noted are these: MCC and control cell lines, CellTiter-Glo viability, 72 h; series mostly up to 46 µM. In outline:
(§2)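 Cell viability, measured as CellTiter-Glo luminescence, was normalized between DMSO and no-cell wells. The cells had been exposed to 8- or 11-point compound dilutions for 72 hr at 37 degree celsius.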
In general terms: In qHTS, concentration-response curves come from the screen itself.

The test system of the next test is MCC-26. The description is as above. The conditions noted are these: MCC and control cell lines, CellTiter-Glo viability, 72 h; series mostly up to 46 µM. In short, it runs like this: as §2
For the next test, the system named is MKL-1. The test is described as above. The conditions noted are these: MCC and control cell lines, CellTiter-Glo viability, 72 h; series mostly up to 46 µM. In short, it runs like this:
as §2

The next test concerns KB-3-1. Kind of test: Cytotoxic Profiling of Annotated Libraries Using Quantitative High-Throughput Screening (AID 1296008). Further: nearly all actives have a fitted effect of over 60% in size. Further: potency means the concentration at half of the fitted maximal effect. On max response: on the % scale 0 is the no-effect control and ±100 the full control effect. The settings on record: Five cell lines viability, CellTiter-Glo ATP luminescence, 48-72 h; max response: stronger effect = lower value. In short, it runs like this: as §1
For test [2], the system named is HACAT. Kind of test: qHTS assay to identify novel small-molecules to repurpose for Merkel cell carcinoma treatment (AID 1296009). Further: nearly all actives have a fitted effect of over 60% in size. Further: potency means the concentration at half of the fitted maximal effect. The settings on record: MCC and control cell lines, CellTiter-Glo viability, 72 h; at 44.8 µM (top of the series) unless noted. In short, it runs like this:
as §2

The next test relates to MKL-2. Described as above. The conditions noted are these: MCC and control cell lines, CellTiter-Glo viability, 72 h; series mostly up to 46 µM. In outline:
as §2

In the next test the test system is UISO. Described as above. The settings on record: MCC and control cell lines, CellTiter-Glo viability, 72 h; series mostly up to 46 µM. In short, it runs like this:
as §2

The next test has as its system WaGa. The test is described as above. The conditions noted are these: MCC and control cell lines, CellTiter-Glo viability, 72 h; series mostly up to 46 µM. In outline: as §2
For another test, the system named is C33A. Kind of test: Primary qHTS to identify gynecologic anti-cancer compounds using libraries of approved drugs and bioactive compounds (AID 1345084). Further: on the % scale 0 is the no-effect control and ±100 the full control effect; nearly all actives have a fitted effect of over 55% in size. The conditions noted are these: Gynecologic cancer cell panel viability, ATPlite luminescence, 48 h; series mostly up to 57.5 µM. In short, it runs like this:
(§3)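 Cells, 1,000 per well, were allowed to settle for 16 h at 37 C before compound addition. Five concentrations were tested for 48 h, and viability was read by ATPlite luminescence after 15 min at room temperature.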

The test system of another test is CASKI. Described as above. The settings on record: Gynecologic cancer cell panel viability, ATPlite luminescence, 48 h; series mostly up to 57.5 µM. In short, it runs like this: as §3
The test system of another test is Es-2. The test is described as above. The settings on record: Gynecologic cancer cell panel viability, ATPlite luminescence, 48 h; series mostly up to 57.5 µM. In outline: as §3
The test system of another test is HeLa. The description is as above. The settings on record: Gynecologic cancer cell panel viability, ATPlite luminescence, 48 h; series mostly up to 57.5 µM. In short, it runs like this: as §3
The subject of a further test is W2. Nature of the test: qHTS profiling for inhibitors of Plasmodium falciparum proliferation (AID 504749). The settings on record: P. falciparum in erythrocytes, SYBR Green DNA, 72 h; series mostly up to 28.7 µM. In outline:
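SYBR Green fluorescence of parasite DNA, read after lysis and overnight dark incubation, measured growth over 72 h in erythrocyte culture at 0.3% parasitemia and 2.5% hematocrit. Data normalised to DMSO and 0.29 uM artemisinin, with plate-drift correction.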

Take `Cc1cc(OCCCS(C)(=O)=O)cc(C)c1-c1cccc(COc2ccc3c(c2)OC[C@H]3CC(=O)O)c1`: the values for the max response in the test with CRL-7250, with HaCat [1] and with NIH3T3 were -33.3%, -16.3% and -18.7%, respectively. Besides, the Potency with HEK293 is 20.9 µM (active). Besides, the Potency result with MCC-13, in the test with MCC-26 and in the test on MKL-1 was “inactive” each time.
For the compound `CCCCn1c(=O)n(Cc2ccccc2F)c(=O)c2[nH]c(Cc3ccc(NC(C)=O)cc3)nc21`, the max response with CRL-7250 is -20% and 4.17%; in the test with HaCat [1] it was -7.85%; in the test with KB-3-1 it was -6.11%; in the test with NIH3T3 it was -1.2% and 4.04%. Besides, the outcome with HaCat [1], in the test with KB-3-1 and with HACAT [2] was inactive. The Potency result with MCC-13, with MCC-26, in the test with MKL-1, in the test with MKL-2, with UISO and with WaGa was “inactive” throughout. Moreover, the Potency result with C33A, in the test on CASKI, with Es-2 and with HeLa was “inactive” in each case.
In the case of `Cc1ccc(C(=O)N(CCCN)[C@@H](c2oc3cc(Cl)ccc3c(=O)c2Cc2ccccc2)C(C)C)cc1`, in the test on CRL-7250, the max response was -26.7%. In addition, the Potency in the test on HEK293 was 0.0662 µM (active); in the test with KB-3-1, 0.0008 µM (active); in the test with MCC-13, 0.0083 µM (active); in the test with MKL-2, 8.33 µM (active). Besides, the Potency entry in the test with MKL-1 and in the test with WaGa was “inactive” each time.
Consider `Cn1cnc(-c2cc3nccc(Oc4ccc(NC(=S)NC(=O)Cc5ccccc5)cc4F)c3s2)c1`, for which the Potency was 26.4 µM (active) in the test with CRL-7250; 23.5 µM (active) in the test with HEK293; 11.8 µM (active) and 13 µM (active) in the test with NIH3T3; 18.7 µM (active) in the test on UISO. Besides, the Potency result in the test with MCC-13, in the test with MKL-1, in the test with MKL-2, in the test with WaGa, with C33A and with CASKI was “inactive” in each case. For the same compound, the Potency entry in the test on Es-2 was “inactive”.
In the case of `CCCCCCCCCCCCCC(=O)N[C@H](CO)[C@H](O)c1ccc([N+](=O)[O-])cc1`, the Potency in the test on CRL-7250 was 9.35 µM (active); in the test with HEK293, 5.26 µM (active). The max response with KB-3-1 is 5.57%. The Potency result with MCC-13, in the test on MCC-26, in the test on MKL-1, with MKL-2, in the test with UISO and with WaGa was “inactive” throughout.
Regarding `CC(O)=C(C#N)C(=O)Nc1ccc(C(F)(F)F)cc1`, the max response with CRL-7250 was -8.07%; with HaCat [1], -27.6%. Besides, in the test on HEK293, the Potency is 11.8 µM (active). The Potency result with MCC-13 and with MCC-26 was “inactive” in each case.
Regarding `COc1c(C)c2c(c(O)c1CC=C(C)CCC(=O)OCCN1CCOCC1)C(=O)OC2`, the Potency is 6.01 µM (active) with W2; 3.32 µM (active) with CRL-7250; 3.72 µM (active) with HEK293; 5.26 µM (active) in the test on NIH3T3; 1.32 µM (active) in the test on MKL-2; 2.64 µM (active) in the test with WaGa. In addition, the max response in the test on HaCat [1] was -7.64%.

(Values after PubChem BioAssay (NCATS).)
